Some of the results follow. Values without a mark were called inactive. Active and inactive are the calls of the source.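 How the source made its calls: active means inhibition score of 15 or more, meaning 100 minus mean polarization as percent of control over three replicates; inactive means the rest.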

In this test the target is Guanine nucleotide-binding protein G(i) subunit alpha-3 (Rattus norvegicus) (UniProt P08753). Nature of the test: GIV-Galphai3 interaction disruptors, retest – biochemical, fluorescence polarization, FITC-GIV peptide, rat Galphai3, confirmation (AID 1259350).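 Further: lower mP means peptide displaced from Galphai3 so more inhibition.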 The following applies: FITC-GIV peptide binding to Galphai3, fluorescence polarization; at 100 µM; active compounds read low. On the technique in general: In fluorescence polarisation assays a small probe gives low polarisation when free and higher when bound to something large.
Sequence of Guanine nucleotide-binding protein G(i) subunit alpha-3 (Rattus norvegicus) (P08753 whole entry, looked up): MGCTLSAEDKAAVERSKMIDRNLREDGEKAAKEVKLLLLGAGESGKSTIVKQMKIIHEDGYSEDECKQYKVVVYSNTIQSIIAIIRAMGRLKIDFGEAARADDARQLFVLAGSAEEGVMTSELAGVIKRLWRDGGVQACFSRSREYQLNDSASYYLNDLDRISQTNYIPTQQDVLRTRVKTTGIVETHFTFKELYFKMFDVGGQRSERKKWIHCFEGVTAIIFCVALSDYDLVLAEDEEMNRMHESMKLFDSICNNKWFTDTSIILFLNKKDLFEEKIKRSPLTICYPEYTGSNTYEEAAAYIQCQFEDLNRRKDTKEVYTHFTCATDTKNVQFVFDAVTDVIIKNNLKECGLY
In the case of `N#CC(C#N)=C(C#N)/C=C/n1c2ccccc2c2ccccc21`, the fluorescence polarization was 50.6 mP (active). The figure for `O=C(O)c1c2ccccc2[nH]c2c1oc1cc(=O)ccc12` is 71.6 mP; for `COc1ccccc1N1C(=O)/C(=C/c2ccc(Cl)cc2)C=C1c1ccccc1` it is 77.8 mP. The figure for `Cc1ccc(NC(=O)c2nc[nH]c2C(=O)N2CCCCC2)c(C(=O)c2ccccc2)c1` is 54.4 mP (active); for `CCOc1cc(/C=C2/C(=O)N(c3nn[nH]n3)N=C2C)cc(Cl)c1OCC` it is 69.8 mP. On to `Cc1ccc(C(=O)N2CCc3cc(CNC(=O)c4ccc(Br)cc4)ccc32)cc1`, for which the fluorescence polarization was 85.2 mP. On to `CC(=O)Oc1cccc2c1C(=O)C=CC2=O`, for which the fluorescence polarization was 73.2 mP.

As for `COc1ccc(N=Nc2c(-c3ccc(OC)cc3)[nH]oc2=O)cc1`, the fluorescence polarization was 72.7 mP. Turning to `O=C(O)c1cc(NS(=O)(=O)c2ccc3c(c2)CCCC3)cnc1N1CCOCC1`, the fluorescence polarization is 43 mP (active).

For the origin of these results see PubChem BioAssay AID1259350 (ICCB-Longwood Screening Facility, Harvard Medical School, 2017).
